Source: the supplement of paper PMC3334620
Over roughly 33,000 sequences, “E-score (-0.5 to 0.5)” has its median near -0.015; the highest 2% begin near 0.3. For the sample, the highest values were picked, then their nearest neighbours and some sequences at random.

Biological target: T1, Abf1 (UniProt P14164)
T1 sequence: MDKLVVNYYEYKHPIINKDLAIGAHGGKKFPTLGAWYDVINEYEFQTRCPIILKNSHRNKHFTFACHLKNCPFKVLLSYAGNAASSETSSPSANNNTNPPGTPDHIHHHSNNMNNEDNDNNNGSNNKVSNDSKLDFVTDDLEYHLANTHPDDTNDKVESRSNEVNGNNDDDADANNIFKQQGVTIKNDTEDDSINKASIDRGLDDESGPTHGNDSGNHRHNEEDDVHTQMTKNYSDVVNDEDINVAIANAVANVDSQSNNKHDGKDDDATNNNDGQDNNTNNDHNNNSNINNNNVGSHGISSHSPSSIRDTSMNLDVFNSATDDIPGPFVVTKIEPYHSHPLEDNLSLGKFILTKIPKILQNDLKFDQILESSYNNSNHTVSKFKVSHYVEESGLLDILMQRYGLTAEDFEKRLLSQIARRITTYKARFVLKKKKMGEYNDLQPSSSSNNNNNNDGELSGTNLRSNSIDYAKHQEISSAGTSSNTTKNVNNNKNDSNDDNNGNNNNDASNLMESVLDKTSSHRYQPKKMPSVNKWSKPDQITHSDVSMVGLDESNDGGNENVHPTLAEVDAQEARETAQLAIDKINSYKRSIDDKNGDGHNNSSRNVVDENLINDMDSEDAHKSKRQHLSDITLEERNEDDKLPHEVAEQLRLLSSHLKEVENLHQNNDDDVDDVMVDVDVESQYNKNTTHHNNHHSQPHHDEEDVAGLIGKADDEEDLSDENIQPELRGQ
Test: PBM E-score (8-mer binding enrichment) (E-score (-0.5 to 0.5)); higher = stronger / more preferred TF binding
Conditions: protein concentration: 200 nM; construct: GST-full length
Procedure: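 Universal 'all 10-mer' protein binding microarrays (Agilent AMADID 015681) probed with GST-tagged S. cerevisiae TFs (full-length or DBD) made by in vitro transcription/translation (PURExpress), about 100-200 nM. Bound TF was detected with fluorescent anti-GST. Each ungapped 8-mer (which stands for itself and its reverse complement) is scored by the PBM enrichment score (E-score), a modified Wilcoxon-Mann-Whitney statistic from -0.5 to +0.5, computed with the Universal PBM Analysis Suite. Scale: above 0.35 generally sequence-specific binding.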

| Sequence | PBM E-score |
| --- | --- |
| AGAGTGTG | -0.158 |
| GTACACGA | 0.362 |
| ATCACTTC | 0.376 |
| ACTGACGG | -0.0335 |
| CGGTATCA | 0.204 |
| AGATGCTC | 0.0161 |
| CGGCCTAA | -0.0583 |
| ACGAAAAC | 0.316 |
| CGCCGTTC | 0.331 |
| ATCACGCA | 0.272 |
| CCGTACCA | 0.303 |
| AACGTATA | 0.1 |
| CTTGTGGA | -0.249 |
| CGTCCAGC | -0.0241 |
| CTCACGTA | -0.0341 |
| AATTAATT | 0.00666 |
| AATTTACG | 0.0813 |
| AATTCGTC | 0.315 |
| AGCCGTAA | 0.193 |
| TCCGAAGA | -0.0522 |
| AAATACGA | 0.333 |
| ATGTCAAG | -0.0386 |
| ACGACGAT | 0.315 |
| AAGAACAT | 0.157 |
| TAGCCCTA | -0.149 |

| Sequence | PBM E-score |
| --- | --- |
| ATGACATG | 0.358 |
| AAGTCACG | 0.268 |
| AGATACGG | 0.129 |
| AAAACGAG | 0.0711 |
| TGTACTAA | 0.0702 |
| ATCGTACC | 0.0609 |
| ATGGGGTA | -0.00916 |
| ACTTTGTC | 0.217 |
| CTCACTAA | 0.129 |
| CGCACGAA | 0.321 |
| AGCACTAG | 0.0299 |
| GCCGTTCA | 0.156 |
| CACGCCGG | -0.0297 |
| GACACGGA | 0.167 |
| AGGTGAGA | 0.0141 |
| AGGGTGAT | 0.335 |
| AACACTCG | -0.00319 |
| AATCACCC | 0.195 |
| AGTGATGG | 0.056 |
| CATGATAG | 0.0986 |
| CACACGAC | 0.295 |
| AACAGCTG | -0.0093 |
| GACCTGGC | -0.0415 |
| AACTTAGC | 0.0723 |
| CTACGAAC | 0.275 |

| Sequence | PBM E-score |
| --- | --- |
| CGCCACCA | -0.138 |
| CCGAACTA | -0.143 |
| CGCCGCCG | -0.223 |
| GCGTAGAA | 0.0196 |
| CGACGATA | 0.373 |
| AAATACGG | 0.314 |
| CCCCTGGA | -0.17 |
| AACCGTCG | 0.298 |
| GGAGCCTA | -0.064 |
| GAGAGGCA | -0.176 |
| CGTATAAC | 0.366 |
| GACGACGC | 0.3 |
| GCCTAGAC | -0.11 |
| ACGGCGAG | 0.111 |
| AATGTTGC | 0.00562 |
| ATCATTTC | 0.312 |
| TATGATGA | 0.313 |
| CCGTACGG | 0.29 |
| TCGTGACA | 0.354 |
| AATTATCC | 0.0502 |
| AGATGCAT | -0.058 |
| GATCGCTA | 0.157 |
| GGACGAAA | 0.0999 |
| CGTCACTA | 0.374 |
| AAGTGAGT | 0.0964 |

| Sequence | PBM E-score |
| --- | --- |
| CGAGTGAC | 0.358 |
| CACAACGC | -0.174 |
| GTCCTATA | -0.0768 |
| CGTGGTTC | 0.0193 |
| CGGTGACG | 0.235 |
| CGTAAATA | 0.299 |
| AGACGGGG | 0.0661 |
| GAGTATAC | 0.0804 |
| GGGCTACC | -0.186 |
| CTATCACC | 0.226 |
| AATCACGA | 0.309 |
| GAACAATC | 0.0605 |
| GTTAGCGA | 0.32 |
| CTCTCACC | -0.0855 |
| AGAATGTC | 0.188 |
| CTGTCATC | 0.108 |
| GCAGACGA | 0.174 |
| ACTTCGTC | 0.227 |
| GCCGTCAC | 0.0578 |
| AGTACGAC | 0.18 |
| GGATGATA | 0.31 |
| CGTACCAG | 0.0671 |
| ATCACGGC | 0.35 |
| CAGCTATA | -0.191 |
| CGTTATAG | 0.105 |

| Sequence | PBM E-score |
| --- | --- |
| ACGACAGG | 0.05 |
| TATTATCA | 0.34 |
| CACAGTGA | 0.109 |
| CATGTAAG | -0.112 |
| GAGGTATC | 0.047 |
| GCGACGAA | 0.313 |
| ATATCCAA | 0.149 |
| CGGAAGTA | -0.0352 |
| AACGGCGA | 0.327 |
| ATCGTCAT | 0.349 |
| CTTGATAA | 0.138 |
| GCCATCAC | -0.121 |
| AAGTGAAT | 0.16 |
| CAACGAAA | 0.23 |
| CGATATGA | 0.161 |
| CGTTATAA | 0.149 |
| CGTATGAA | 0.426 |
| AAATTGGC | -0.0692 |
| ACAGTGAC | 0.259 |
| GGTATATA | 0.161 |
| CACGACCG | -0.0182 |
| AATCACTG | 0.204 |
| CGCTGCCG | -0.0244 |
| AAGAATCT | -0.115 |
| CAAGATCA | 0.16 |

| Sequence | PBM E-score |
| --- | --- |
| CCTGACAG | -0.0556 |
| GATCGCCA | 0.165 |
| CTAAGCGA | -0.0187 |
| TATTTCGA | 0.272 |
| ATGTAGAC | -0.0712 |
| AGATAAGA | 0.194 |
| AATCTCTC | 0.0576 |
| CTATGTCC | -0.022 |
| ATAATGAC | 0.258 |
| CGAGAGAA | 0.0467 |
| AGTGATTA | 0.351 |
| GCTTTATA | -0.0302 |
| GTGTGACA | 0.116 |
| ATGGGTTC | -0.0947 |
| AGTGGATC | -0.0658 |
| AACGATCC | -0.00029 |
| GGAGATAA | 0.0908 |
| CCGTATAC | 0.272 |
| CGCGCCTC | -0.14 |
| GTCGTAAA | 0.184 |
| CATATTAA | 0.315 |
| GCATCTCC | -0.255 |
| ATCCCTGA | -0.0627 |
| ACCTAATC | 0.111 |
| ACTGAAAT | -0.0641 |

| Sequence | PBM E-score |
| --- | --- |
| AATCGAAA | 0.126 |
| AAAAGTTA | 0.151 |
| GGGGACGA | 0.135 |
| GGCGTGCA | -0.0867 |
| GTCGTCAC | 0.35 |
| GTCGTCAA | 0.222 |
| AATGACGT | 0.125 |
| CGCACGAG | 0.156 |
| CGAGTGAA | -0.14 |
| GGTACGAA | 0.339 |
| CTGTACGC | -0.106 |
| AAGTGAGA | 0.0815 |
| AGTACGTC | 0.125 |
| TCTCGTAA | 0.306 |
| ACTCATCC | 0.227 |
| AATAGTGG | 0.0153 |
| GCCGTAGC | 0.0651 |
| AACATCAC | 0.283 |
| CCCATTTC | -0.182 |
| AACAGCAC | -0.13 |
| CCTGTCAC | 0.149 |
| ACATCATA | 0.169 |
| ACTCGTTG | -0.00197 |
| CGACATCA | 0.315 |
| AACCGGGC | -0.103 |

| Sequence | PBM E-score |
| --- | --- |
| AAGGAACA | -0.0655 |
| ACGACCAA | 0.182 |
| AGCACGAA | 0.217 |
| ACGATATC | 0.321 |
| AGATTTAG | 0.0517 |
| TAATATAA | 0.196 |
| CTCATCAC | 0.217 |
| ATCACTGG | 0.332 |
| ATGTGATA | 0.291 |
| ACGACATG | 0.225 |
| TCTGATAA | 0.134 |
| GACAGGAA | 0.0498 |
| ATATACGC | 0.146 |
| CAACCTCA | -0.0877 |
| CATGATGA | 0.365 |
| ACAGCTCT | -0.248 |
| GGTAATAC | 0.099 |
| CAACCTAC | -0.122 |
| CGTGTGAC | 0.11 |
| GCGCACGA | 0.0514 |
| ACGAAACT | 0.336 |
| AACGGTGA | 0.135 |
| GTGATCAC | 0.386 |
| ATGATATC | 0.362 |
| CATATAAG | 0.0553 |

| Sequence | PBM E-score |
| --- | --- |
| CAGTGACG | 0.239 |
| CGTTAGTC | 0.00116 |
| ACCTAACC | 0.0492 |
| GGATATAA | 0.298 |
| GATCACGA | 0.301 |
| ACCTGCAT | 0.013 |
| ATGGTACA | -0.0607 |
| GGGTGATA | 0.38 |
| CGTTGATC | 0.247 |
| ACTTGTCT | -0.0797 |
| AGCAGTAC | -0.0878 |
| ATTCGGTC | 0.0175 |
| ATGTCAGC | 0.0322 |
| AAGAGAAA | -0.0161 |
| TACAGCCA | -0.224 |
| ATTAAGCC | 0.0493 |
| AAGCTAAC | 0.0254 |
| CCTCCGTA | 0.116 |
| CCGTGCAG | 0.192 |
